High-throughput results (PubChem BioAssay)
FBW7 act – human FBW7 E3 ligase activation, primary screen. Q969H0. AlphaScreen FBW7–phospho-cyclin E peptide binding, activator screen. normalized activity (activation), % at 26.1 µM. actives 0.13% (n = 650,000). AID 1259310; in the data active means normalized activity above about 1.9%;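 further: purified mutant Fbw7 with reduced substrate affinity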
Target sequence (Q969H0 whole entry, looked up): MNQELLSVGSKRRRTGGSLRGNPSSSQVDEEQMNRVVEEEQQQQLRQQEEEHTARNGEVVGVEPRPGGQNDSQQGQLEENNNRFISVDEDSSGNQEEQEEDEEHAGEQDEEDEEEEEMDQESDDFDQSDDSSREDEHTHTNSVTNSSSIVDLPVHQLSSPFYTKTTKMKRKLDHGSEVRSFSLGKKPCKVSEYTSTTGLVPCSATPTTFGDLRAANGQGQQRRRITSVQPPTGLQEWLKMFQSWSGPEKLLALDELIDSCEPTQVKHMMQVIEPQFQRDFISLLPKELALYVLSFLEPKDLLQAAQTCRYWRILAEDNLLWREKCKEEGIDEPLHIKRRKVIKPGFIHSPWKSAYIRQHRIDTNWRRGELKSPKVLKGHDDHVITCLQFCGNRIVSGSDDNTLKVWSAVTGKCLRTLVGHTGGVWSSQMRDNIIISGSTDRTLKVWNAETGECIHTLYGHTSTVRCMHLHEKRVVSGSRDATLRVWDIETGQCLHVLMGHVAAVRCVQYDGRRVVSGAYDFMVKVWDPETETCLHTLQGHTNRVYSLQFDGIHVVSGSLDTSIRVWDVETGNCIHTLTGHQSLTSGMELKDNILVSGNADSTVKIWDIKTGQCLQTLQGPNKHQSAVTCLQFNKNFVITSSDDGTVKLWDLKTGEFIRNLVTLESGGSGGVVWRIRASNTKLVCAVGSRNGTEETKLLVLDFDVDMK
TEAD-YAP inh – TEAD-YAP interaction inhibition | HEK-TIYL cells, TEAD-Gal4/YAP UAS-luciferase luminescence | inhibition, % at 9.12 µM | actives 1.4% (n = 640,000); in the data active means inhibition above about 32%;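 further: 0% = median of test compound wells and 100% = reference inhibitor wells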
MITF inh – inhibitors of human MITF; O75030; AID 1259374; inhibition, % at 2.6 µM; AlphaScreen MITF homodimerization, bead proximity signal; actives 0.91% (n = 650,000); in the data active means inhibition above about 50%;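 further: 0% = vehicle wells with protein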
GPR151 ag – activators of human GPR151; Q8TDV0; PathHunter beta-arrestin GPR151 cells, luminescence; activation, % at 11.2 µM; actives 1% (n = 650,000); AID 1508602; in the data active means activation above about 4.9%;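 further: 0% = median of compound wells and 100% = cells with positive control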
GPR151 conf act – human GPR151 activation, confirmation screen; shares compounds with GPR151 ag; GPR151 PathHunter beta-arrestin cells, luminescence, 90 min; % of EA-reagent control over plate median; activation, % at 11.2 µM; 6,700 tested, under 10 active; AID 1508609;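 active means mean percent activation across replicates above the confirmation screen cutoff of 4.91%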
GPR119 counter – GPR119 activation, counter-screen for GPR151 activators; shares compounds with GPR151 ag; activation, % at 11.2 µM; GPR119 PathHunter beta-arrestin cells, luminescence, 90 min; 0 = compound-well median, 100 = enzyme-acceptor control; actives 0.3% (n = 6,700);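 active means mean percent activation in the counterscreen above 29.09%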;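 further: counterscreen on off-target GPR119 to flag nonselective hits from the GPR151 activator screen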
Active calls of the source: *; . = no result shown; ! = not active in a repeat. Only some compounds are listed: those with a hit (about 3.5% of all), similar ones and a draw of the others.

SMILES	FBW7 act	TEAD-YAP inh	MITF inh	GPR151 ag	GPR151 conf act	GPR119 counter
O=C(COC(=O)c1ccco1)Nc1ccc2c(c1)OCO2	-0.1	-3.0	-8.6	5.5*	0.7	4.4
Cc1c(C(=O)OCC(=O)c2ccccc2Cl)cccc1[N+](=O)[O-]	-0.2	-7.6	-3.1	1.2	.	.
O=[N+]([O-])c1ccc(/C=N/Nc2nnnn2-c2cccc3ccccc23)cc1	-0.2	-6.4	-4.4	1.2	.	.
COc1ccc(-n2nc3c(c2NC(=O)c2c(F)cccc2F)CS(=O)(=O)C3)cc1	0.5	1.3	16.9	7.1*	4.5	8.6
CCn1c(O)c(N=NC(=O)c2ccc(C)nc2)c2ccccc21	0.1	2.9	11.2	2.1	.	.
O=[N+]([O-])c1cccc(C2CC(c3ccc(Br)cc3)=NN2S(=O)(=O)c2ccccc2)c1 (stereo not drawn)	0.2	-4.2	8.1	5.4*	0.2	11.8
COc1ccc2c(c1)CC(C(=O)Nc1ccc(-c3ccnc(N)n3)cc1)CO2 (stereo not drawn)	13.9*	4.3	-13.8	5.2*	0.8	8.9
Cc1cccc(C(=O)Nc2ccc3nc(N4CCCCC4)cc(C)c3c2)c1	-0.1	-7.3	-7.8	5.8*	0.1	8.2
Cc1ccc(N2C(=O)C3N=NN(CC(=O)Nc4ccc(F)cc4F)C3C2=O)cc1 (stereo not drawn)	-0.5	8.4	-17.3	1.2	.	.
O=C(CCn1cncn1)N1CCC(c2ccncc2)CC1	0.0	6.3	13.3	-0.7	.	.
COCCN1CC(CNC(=O)c2cc(COc3ccc(F)cc3Cl)on2)CC1=O (stereo not drawn)	0.0	1.8	6.7	9.8*	-1.2	-9.5
CCSc1nc(N)c(C#N)c(CC)c1C#N	0.0	-4.8	2.0	1.4	.	.
CN(C)CCN(C(=O)c1c(F)cccc1F)c1nc2ccccc2s1	-0.1	-13.2	5.8	-0.9	.	.
O=S(=O)(c1ccc(Cl)cc1Br)N1CCN(Cc2ccccc2)CC1	-0.1	-6.1	-1.8	6.2*	0.5	-9.3
COC(=O)c1cn(NC(=O)/C=C/c2ccc(Br)cc2)c(=O)c2ccccc12	-0.1	-5.2	1.7	7.8*	0.3	-4.7
CN1CCN(c2c(Cl)cccc2NC(=O)c2ccc(Br)o2)CC1	-0.4	2.5	5.0	1.5	.	.
COCC(=O)NNC(=O)C(C)Oc1ccc(Cl)cc1Cl (stereo not drawn)	0.1	10.2	-2.1	5.0*	0.0	7.6
OCc1ccccc1-c1cnn2c(N3CCC[C@H]3CO)ccnc12	-0.6	-16.7	-20.6	0.4	.	.
CCOC(=O)C1CCN(/C=C2/C(=O)NC(=O)N(c3ccc(Cl)cc3)C2=O)CC1	-0.1	-1.0	-10.6	1.5	.	.
Cc1cc(OCC(=O)NCC(C)CN(C)C)ccc1Cl (stereo not drawn)	-0.1	-3.9	-11.6	5.8*	1.6	13.6
Cc1nc(N2CCOCC2)nc2c1CCC2	0.1	-11.2	6.8	10.4*	-0.9	-10.2
COc1ccc(-n2cc(C(=O)NC3CCC(C)CC3)c3ccccc3c2=O)cc1 (stereo not drawn)	-0.1	1.8	4.8	5.0*	-0.1	8.0
COc1ccccc1CN(CCCN(C)C)CCCN(C)C	0.1	3.4	33.9	1.1	.	.
CC(=O)Nc1ccc(/C=C(\C#N)c2nc3ccccc3[nH]2)cc1	-0.1	-30.6	2.6	0.4	.	.
COc1ccc([N+](=O)[O-])cc1NC(=O)c1sc2ncnc(N3CCC(C)CC3)c2c1C	0.1	-1.2	-2.4	12.5*	0.1	5.8
SMILES	FBW7 act	TEAD-YAP inh	MITF inh	GPR151 ag	GPR151 conf act	GPR119 counter
Cc1ccc2nc(-c3ccc(SCC(=O)O)nc3)[nH]c2c1	-0.2	-4.5	-10.4	-1.0	.	.
COc1ccc(S(=O)(=O)Nc2ccc(F)c(F)c2)cc1C	0.0	2.7	7.6	13.8*	0.9	2.2
COC(=O)C1=C(O)/C(=C\c2ccc(F)cc2)N=C1C	0.1	5.8	-5.5	8.6*	0.8	-6.8
O=C(NCc1ccco1)c1ccccc1NC(=O)C1CC(=O)N(c2ccc(Cl)cc2)C1 (stereo not drawn)	-0.1	2.7	-0.3	6.8*	0.1	2.7
O=C(CCn1c(=S)[nH]c2ccccc2c1=O)NCCC1=CCCCC1	0.1	6.4	5.4	-1.6	.	.
COc1ccc2nc3sc(C(=O)Nc4cccc(C(C)=O)c4)c(N)c3cc2c1	0.1	-75.2	-11.3	5.3*	0.1	23.1
CS(=O)(=O)c1ccc(CNC(=O)c2cccc3cc[nH]c23)cc1	0.1	-5.3	6.6	1.9	.	.
COc1ccc(CN2CCCCC2)cc1OC	0.0	6.9	9.3	-0.3	.	.
Cn1c(SCC(=O)Nc2ccc(Br)cc2)nnc1-c1ccc(N)cc1	-0.2	16.9	2.8	5.3*	0.9	8.0
C=CCN(c1ccccc1)S(=O)(=O)c1ccc2[nH]cc(C(=O)NC3CCCCCC3)c(=O)c2c1	0.1	4.5	8.6	-0.6	.	.
O=C(NCCCn1ccnc1)NC(C(F)(F)F)C(F)(F)F	0.1	5.4	-0.1	0.6	.	.
COc1ccc(-c2noc(N3CCCC(C(=O)Nc4ccccc4OC)C3)n2)cc1 (stereo not drawn)	0.2	-6.5	0.3	10.1*	-0.4	-1.0
CC(C)n1c(-c2cccc(N)c2)nc2c(Nc3ccc(N4CCOCC4)cc3)ncnc21	0.1	-10.3	-6.2	0.5	.	.
O=C(O)CCC(NCC(O)Cn1c2ccccc2c2ccccc21)C(=O)O (stereo not drawn)	0.1	1.8	-15.8	5.6*	2.0	16.1
CC(C)(C)C(=O)N1CCN(Cc2nc3ccccc3n2Cc2ccccc2)CC1	0.4	-24.8	13.5	1.3	.	.
O=C(Nc1ccccc1)c1cccc(Nc2nc(-c3ccccc3)c3cc(Br)ccc3n2)c1	-0.1	-2.4	-2.6	-0.4	.	.
CCCCC1CN(CCC(=O)NCc2c(C)nn(CC)c2C)Cc2ccccc2O1 (stereo not drawn)	-0.1	5.9	7.2	7.5*	1.6	11.2
CCCCNC(=O)/C(=C\c1cccc([N+](=O)[O-])c1)NC(=O)c1ccc(C)cc1	-0.1	-12.0	-2.2	-0.3	.	.
COc1ccc(S(=O)(=O)NNC(=O)Nc2ccc(Cl)cc2)cc1	-0.1	-4.5	-4.9	8.3*	1.3	8.7
COCCCNC(=O)c1ccc(CNC(=O)c2ccc3c(c2)OCO3)cc1	0.1	3.1	4.8	5.7*	-1.0	-4.8
O=C(Nc1cccc(-c2nc3ccccc3s2)c1)c1ccccc1	0.2	2.6	12.5	1.7	.	.
Cc1cccc(NC(=O)c2nc[nH]c2C(=O)Nc2cccc(C)c2)c1	-0.2	-3.7	3.7	6.6*	1.3	7.4
CCOc1ccccc1C1C(C(=O)OC)=C(N)OC2=C1C(=O)CCC2 (stereo not drawn)	1.0	0.6	11.6	6.0*	0.5	5.9
CC(C)CC(c1nnnn1Cc1ccc2c(c1)OCO2)N1CCN(C)CC1 (stereo not drawn)	-0.1	5.2	3.8	0.4	.	.
CCOc1ccc(-c2nc(-c3ccc([N+](=O)[O-])cc3)no2)cc1OCC	0.0	-8.2	-8.7	-1.1	.	.
